Test results taken from PubChem BioAssay (EPA / NIEHS).
Where “and” joins values, the source holds several entries; their conditions need not be identical. Identical values can stand only once. The source holds several records for some structures; these can differ, active in one and inactive in another. Calls of active or inactive are those of the source. Rule for the calls: active = hit-call score of the fitted dose curve at least 0.9, where 1 is the maximum; inactive = score below 0.9.

Key:
[1] = BSK_CASM3C_SRB: Viability Assessment in the BioMAP Diversity Plus: CASM3C Assay (AID 2283050); conditions: primary human coronary artery smooth muscle cells;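 note: total protein by SRB staining as cytotoxicity measure in parallel cultures; cells exposed to compound for 24 h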
[2] = read-out: Thrombomodulin, THBD (gene 7056); experiment: BSK_CASM3C_Thrombomodulin: BioMAP Diversity Plus: CASM3C Assay for Thrombomodulin Biomarker Activity (AID 2283051); conditions: primary human coronary artery smooth muscle cells; actives raise or lower the signal;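 note: thrombomodulin protein level measured by ELISA 24 h after dosing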
[3] = read-out: Tissue Factor, F3 (gene 2152); experiment: BSK_CASM3C_TissueFactor: BioMAP Diversity Plus: CASM3C Assay for Tissue Factor Biomarker Activity (AID 2283052); conditions: primary human coronary artery smooth muscle cells; actives raise or lower the signal;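 note: cell surface tissue factor protein level read by ELISA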
[4] = read-out: Interferon-gamma inducible Protein 10 (IP10), CXCL10 (gene 3627); experiment: BSK_hDFCGF_IP10: BioMAP Diversity Plus: hDFCGF Assay for Interferon-gamma inducible Protein 10 (IP10) Biomarker Activity (AID 2283053); conditions: primary human foreskin fibroblasts; actives raise or lower the signal
How it was run: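 IP-10 levels, quantified by ELISA, are taken from human foreskin fibroblast cultures 24 h after chemical treatment, with DMSO serving as negative control and baseline for bidirectional analysis.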

[5] = read-out: Urokinase-type plasminogen activator receptor (uPAR), PLAUR (gene 5329); experiment: BSK_CASM3C_uPAR: BioMAP Diversity Plus: CASM3C Assay for Urokinase-type plasminogen activator receptor (uPAR) Biomarker Activity (AID 2283054); conditions: primary human coronary artery smooth muscle cells; actives raise or lower the signal;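 note: cell-surface uPAR protein level quantified by ELISA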
[6] = read-out: Vascular cell adhesion molecule 1 (VCAM1), VCAM1 (gene 7412); experiment: BSK_CASM3C_VCAM1: BioMAP Diversity Plus: CASM3C Assay for Vascular cell adhesion molecule 1 (VCAM1) Biomarker Activity (AID 2283055); conditions: primary human coronary artery smooth muscle cells; actives raise or lower the signal;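 note: VCAM-1 protein level quantified by ELISA on the cells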
[7] = read-out: Collagen III, COL3A1 (gene 1281); experiment: BSK_hDFCGF_CollagenIII: BioMAP Diversity Plus: hDFCGF Assay for Collagen III Biomarker Activity (AID 2283056); conditions: primary human foreskin fibroblasts; actives raise or lower the signal
How it was run: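 Human foreskin primary fibroblasts were exposed to test chemicals for 24 h, after which collagen III was quantified by ELISA. Activity was fitted bidirectionally against DMSO as negative control and baseline.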

[8] = read-out: Epidermal growth factor receptor (EGFR), EGFR (gene 1956); experiment: BSK_hDFCGF_EGFR: BioMAP Diversity Plus: hDFCGF Assay for Epidermal growth factor receptor (EGFR) Biomarker Activity (AID 2283057); conditions: primary human foreskin fibroblasts; actives raise or lower the signal
How it was run: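 Measured by ELISA: EGFR levels on primary human foreskin fibroblasts 24 h after chemical treatment, analysed relative to DMSO with bidirectional fitting.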

[9] = read-out: Interleukin-8 (IL8), CXCL8 (gene 3576); experiment: BSK_hDFCGF_IL8: BioMAP Diversity Plus: hDFCGF Assay for Interleukin-8 (IL8) Biomarker Activity (AID 2283058); conditions: primary human foreskin fibroblasts; actives raise or lower the signal
How it was run: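 hDFCGF human dermal fibroblasts; 24 h chemical exposure; IL-8 by ELISA; bidirectional curve fit vs DMSO baseline; gain or loss of signal scored.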

[10] = BSK_hDFCGF_Proliferation: Cell Proliferation Assessment in the BioMAP Diversity Plus: hDFCGF Assay (AID 2283059); conditions: primary human foreskin fibroblasts;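 note: curves fitted for both rise and fall of signal versus DMSO baseline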
How it was run: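 Primary human foreskin fibroblasts, sub-confluent; […]; 10% TCA fix, 0.1% SRB stain, A560 total protein. Gain/loss fitted bidirectionally vs DMSO control.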

Measured: AC50

CNC(=S)S
active: [2] 9.42 µM | [4] 20 µM | [10] 20 µM
inactive: all other assays above

CCCN(CCC)c1c([N+](=O)[O-])cc(S(N)(=O)=O)cc1[N+](=O)[O-]
inactive: [2] | [3] | [4] | [7] | [8] | [9]
active: [1] 35.6 µM [middle of 4 runs] | [2] 37.6 µM and 34.1 µM | [3] 21.1 µM and 34.7 µM and 30.7 µM | [4] 32.5 µM and 31.4 µM | [5] 34.5 µM [middle of 4 runs] | [6] 36.4 µM [middle of 4 runs] | [7] 30.9 µM and 16.5 µM | [9] 34.5 µM | [10] 24.3 µM [middle of 4 runs]

CO/C=C(/C(=O)OC)c1ccccc1Oc1cc(Oc2ccccc2C#N)ncn1
active: [4] 12.1 µM | [7] 16.9 µM [middle of 4 runs] | [10] 30.2 µM and 34.3 µM and 25.5 µM
inactive: [1] | [2] | [3] | [4] | [5] | [6] | [8] | [9] | [10]

CC(C)C1(C)N=C(c2nc3ccccc3cc2C(=O)O)NC1=O (centres undefined)
inactive: all assays above

CCCCNC(=O)OCC#CI
active: [1] 30.5 µM and 30.6 µM | [2] 4.72 µM and 36.3 µM | [3] 24.6 µM | [4] 3.5 µM and 5.34 µM | [5] 12.7 µM and 13.9 µM | [6] 11.1 µM and 14.6 µM | [7] 7.69 µM and 7.7 µM | [8] 11.6 µM | [9] 10.2 µM and 11 µM | [10] 134 nM and 534 nM
inactive: [3] | [8]

COc1cnc(OC)n2nc(NS(=O)(=O)c3c(OCC(F)F)cccc3C(F)(F)F)nc12
inactive: all assays above

N#CC(CCc1ccc(Cl)cc1)(Cn1cncn1)c1ccccc1 (centres undefined)
active: [10] 1.78 µM
inactive: all other assays above

N#Cc1nn(-c2c(Cl)cc(C(F)(F)F)cc2Cl)c(N)c1S(=O)C(F)(F)F (centres undefined)
active: [1] 24.9 µM | [2] 21.9 µM | [4] 2.24 µM | [6] 23.6 µM | [8] 1.71 µM
inactive: [3] | [5] | [7] | [9] | [10]

CCCCOC(=O)c1ccccc1C(=O)OCCCC
active: [2] 11 µM | [4] 13.9 µM and 11.8 µM | [7] 10.9 µM
inactive: [1] | [2] | [3] | [5] | [6] | [7] | [8] | [9] | [10]

Fc1ccc(Oc2ccnc3cc(Cl)cc(Cl)c23)cc1
active: [1] 23.7 µM | [2] 18.6 µM | [4] 24.3 µM | [7] 12.1 µM | [10] 11.7 µM
inactive: [3] | [5] | [6] | [8] | [9]

CC(Oc1ccc(Cl)cc1Cl)C(=O)O (centres undefined)
inactive: all assays above

COc1nc(C)nc(NC(=O)NS(=O)(=O)c2ccccc2CCC(F)(F)F)n1
inactive: [1] | [2] | [3] | [5] | [6] | [7] | [8] | [9] | [10]
active: [4] 148 nM and 33.8 µM and 3.97 µM | [7] 0.213 µM

CCOP(=S)(OCC)SCn1c(=O)oc2cc(Cl)ccc21
active: [2] 19.9 µM | [7] 20 µM | [10] 15.5 µM
inactive: all other assays above

Oc1ccccc1-c1ccccc1
inactive: all assays above

Cc1cc(Cl)ccc1OCC(=O)O
inactive: all assays above

CC1=C(C(=O)Nc2ccccc2)SCCO1
inactive: all assays above

CCCCNC(=O)n1c(NC(=O)OC)nc2ccccc21
active: [2] 17.4 µM | [4] 33.8 µM | [10] 15 µM
inactive: all other assays above

C=CCC1=C(C)C(OC(=O)C2C(C=C(C)C)C2(C)C)CC1=O (centres undefined)
active: [2] 16.6 µM and 26.3 µM and 21 µM | [4] 31.7 µM [middle of 4 runs] | [6] 32.5 µM | [7] 21 µM [middle of 4 runs] | [9] 40.3 µM [middle of 4 runs] | [10] 16.5 µM [middle of 4 runs]
inactive: [1] | [2] | [3] | [5] | [6] | [8]

CC1COC(Cn2cncn2)(c2ccc(Oc3ccc(Cl)cc3)cc2Cl)O1 (centres undefined)
inactive: [1] | [3] | [5] | [6]
active: [2] 16.1 µM | [4] 37.9 µM | [7] 28.1 µM | [8] 8.04 µM | [9] 34.5 µM | [10] 25 µM

CN(C)C(=S)SSC(=S)N(C)C
inactive: [1] | [3] | [5]
active: [2] 9.88 µM | [4] 2.74 µM | [6] 11.5 µM | [7] 6.36 µM | [8] 5.9 µM | [9] 7.67 µM | [10] 2.76 µM

O=C(O)c1nc(Cl)ccc1Cl
inactive: all assays above

CCNc1nc(Cl)nc(NC(C)C)n1
active: [5] 20 µM
inactive: all other assays above

OC(c1ccc(Cl)cc1)(c1cncnc1)c1ccccc1Cl (centres undefined)
active: [2] 16.6 µM | [10] 20 µM
inactive: all other assays above

N#Cc1cc(Br)c(O)c(Br)c1
active: [4] 10.9 µM | [5] 0.405 µM
inactive: all other assays above

CC(C)Oc1cc(-n2nc(C(C)(C)C)oc2=O)c(Cl)cc1Cl
active: [2] 25.7 µM | [4] 29.8 µM | [10] 29.5 µM
inactive: all other assays above

CS/C(C)=N/OC(=O)N(C)SN(C)C(=O)O/N=C(\C)SC
active: [1] 31.2 µM | [4] 8.62 µM | [5] 31.5 µM | [6] 30.8 µM | [10] 3.73 µM
inactive: all other assays above
